In ChEMBL document CHEMBL1961873, “Compounds: GSK PKIS; Assays: Nanosyn kinase panel” (2012):

Assays:
[1] = molecular target: Serine/threonine-protein kinase pim-2 (Homo sapiens) (UniProt Q9P1W9); settings: at 1 µM;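 note: each value is a mean of the inhibition measurements against the kinase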
[2] = molecular target: Serine/threonine-protein kinase pim-3 (Homo sapiens) (UniProt Q86V86); settings: at 0.1 µM
[3] = molecular target: Serine/threonine-protein kinase pim-3 (Homo sapiens) (UniProt Q86V86); settings: at 1 µM
[4] = molecular target: T1, MAP kinase-activated protein kinase 5 (Homo sapiens) (UniProt Q8IW41); settings: at 0.1 µM
T1 sequence (whole entry): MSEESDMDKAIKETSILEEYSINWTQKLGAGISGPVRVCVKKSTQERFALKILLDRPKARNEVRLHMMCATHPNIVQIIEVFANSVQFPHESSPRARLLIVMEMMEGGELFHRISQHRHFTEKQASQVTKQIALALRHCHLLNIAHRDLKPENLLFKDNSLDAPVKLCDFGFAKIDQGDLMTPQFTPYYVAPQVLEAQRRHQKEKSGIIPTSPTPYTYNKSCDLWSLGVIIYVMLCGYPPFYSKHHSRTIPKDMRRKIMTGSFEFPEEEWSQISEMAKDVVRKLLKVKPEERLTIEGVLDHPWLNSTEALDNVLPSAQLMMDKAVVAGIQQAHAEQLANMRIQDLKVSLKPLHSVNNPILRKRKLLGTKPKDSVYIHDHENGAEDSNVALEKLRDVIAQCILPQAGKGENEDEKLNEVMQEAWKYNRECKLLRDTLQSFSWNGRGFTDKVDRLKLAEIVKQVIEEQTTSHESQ

[5] = molecular target: T1, MAP kinase-activated protein kinase 5 (Homo sapiens); settings: at 1 µM
[6] = molecular target: Serine/threonine-protein kinase SIK1 (Homo sapiens) (UniProt P57059); settings: at 0.1 µM
[7] = molecular target: Serine/threonine-protein kinase SIK1 (Homo sapiens) (UniProt P57059); settings: at 1 µM
[8] = molecular target: Serine/threonine-protein kinase SIK2 (Homo sapiens) (UniProt Q9H0K1); settings: at 0.1 µM
[9] = molecular target: Serine/threonine-protein kinase SIK2 (Homo sapiens) (UniProt Q9H0K1); settings: at 1 µM
[10] = molecular target: T2, Serine/threonine-protein kinase TBK1 (Homo sapiens) (UniProt Q9UHD2); settings: at 0.1 µM
T2 sequence (whole entry): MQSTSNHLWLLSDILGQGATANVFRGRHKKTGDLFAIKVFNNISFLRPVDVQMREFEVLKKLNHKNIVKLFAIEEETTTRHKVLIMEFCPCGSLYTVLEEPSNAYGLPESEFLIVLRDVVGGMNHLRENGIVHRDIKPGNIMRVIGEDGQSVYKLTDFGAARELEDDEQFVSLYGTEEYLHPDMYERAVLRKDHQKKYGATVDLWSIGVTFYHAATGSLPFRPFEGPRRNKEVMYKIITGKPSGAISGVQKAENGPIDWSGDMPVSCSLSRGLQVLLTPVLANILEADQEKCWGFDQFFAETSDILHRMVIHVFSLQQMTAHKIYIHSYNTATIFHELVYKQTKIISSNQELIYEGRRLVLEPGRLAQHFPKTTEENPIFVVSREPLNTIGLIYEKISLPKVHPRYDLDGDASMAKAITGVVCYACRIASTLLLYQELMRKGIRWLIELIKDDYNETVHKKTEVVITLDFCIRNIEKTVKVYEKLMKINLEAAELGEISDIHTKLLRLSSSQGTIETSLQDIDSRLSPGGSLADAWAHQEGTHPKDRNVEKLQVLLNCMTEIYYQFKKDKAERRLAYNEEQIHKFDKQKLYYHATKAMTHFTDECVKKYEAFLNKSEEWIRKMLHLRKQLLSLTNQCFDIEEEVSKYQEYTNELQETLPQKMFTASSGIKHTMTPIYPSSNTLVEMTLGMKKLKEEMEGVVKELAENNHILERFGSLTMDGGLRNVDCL

[11] = molecular target: T2, Serine/threonine-protein kinase TBK1 (Homo sapiens); settings: at 1 µM
[12] = molecular target: T3, Testis-specific serine/threonine-protein kinase 1 (Homo sapiens) (UniProt Q9BXA7); settings: at 0.1 µM
T3 sequence (whole entry): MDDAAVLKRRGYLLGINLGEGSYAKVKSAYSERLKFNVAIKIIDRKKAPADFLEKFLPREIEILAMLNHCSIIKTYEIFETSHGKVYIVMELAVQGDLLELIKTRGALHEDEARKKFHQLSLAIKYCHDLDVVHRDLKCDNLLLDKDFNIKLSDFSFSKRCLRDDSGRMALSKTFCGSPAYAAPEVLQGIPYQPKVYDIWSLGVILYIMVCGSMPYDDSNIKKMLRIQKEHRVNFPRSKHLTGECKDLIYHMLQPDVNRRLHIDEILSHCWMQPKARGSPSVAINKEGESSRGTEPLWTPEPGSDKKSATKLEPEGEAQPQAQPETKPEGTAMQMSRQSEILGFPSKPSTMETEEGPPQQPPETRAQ

[13] = molecular target: T3, Testis-specific serine/threonine-protein kinase 1 (Homo sapiens); settings: at 1 µM
[14] = molecular target: T4, Testis-specific serine/threonine-protein kinase 2 (Homo sapiens) (UniProt Q96PF2); settings: at 0.1 µM
T4 sequence (whole entry): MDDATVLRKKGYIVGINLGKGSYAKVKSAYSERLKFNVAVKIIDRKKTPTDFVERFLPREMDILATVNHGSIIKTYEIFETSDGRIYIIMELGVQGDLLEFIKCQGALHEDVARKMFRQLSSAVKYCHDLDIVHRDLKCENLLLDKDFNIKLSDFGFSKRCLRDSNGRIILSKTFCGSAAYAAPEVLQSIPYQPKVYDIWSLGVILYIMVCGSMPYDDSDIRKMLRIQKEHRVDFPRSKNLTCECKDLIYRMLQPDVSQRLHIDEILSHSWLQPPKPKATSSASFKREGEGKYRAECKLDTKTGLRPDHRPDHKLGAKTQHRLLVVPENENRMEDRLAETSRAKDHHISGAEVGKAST

[15] = molecular target: T4, Testis-specific serine/threonine-protein kinase 2 (Homo sapiens); settings: at 1 µM
[16] = molecular target: Casein kinase I isoform alpha (Homo sapiens) (UniProt P48729); settings: at 0.1 µM
[17] = molecular target: Casein kinase I isoform alpha (Homo sapiens) (UniProt P48729); settings: at 1 µM
[18] = molecular target: Casein kinase I isoform gamma-1 (Homo sapiens) (UniProt Q9HCP0); settings: at 0.1 µM
[19] = molecular target: Casein kinase I isoform gamma-1 (Homo sapiens) (UniProt Q9HCP0); settings: at 1 µM
[20] = molecular target: Casein kinase I isoform gamma-2 (Homo sapiens) (UniProt P78368); settings: at 0.1 µM;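 note: values are mean inhibition figures reported as part of the GSK PKIS dataset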
Sequence of Casein kinase I isoform gamma-2 (Homo sapiens) (P78368 whole entry, looked up, canonical isoform): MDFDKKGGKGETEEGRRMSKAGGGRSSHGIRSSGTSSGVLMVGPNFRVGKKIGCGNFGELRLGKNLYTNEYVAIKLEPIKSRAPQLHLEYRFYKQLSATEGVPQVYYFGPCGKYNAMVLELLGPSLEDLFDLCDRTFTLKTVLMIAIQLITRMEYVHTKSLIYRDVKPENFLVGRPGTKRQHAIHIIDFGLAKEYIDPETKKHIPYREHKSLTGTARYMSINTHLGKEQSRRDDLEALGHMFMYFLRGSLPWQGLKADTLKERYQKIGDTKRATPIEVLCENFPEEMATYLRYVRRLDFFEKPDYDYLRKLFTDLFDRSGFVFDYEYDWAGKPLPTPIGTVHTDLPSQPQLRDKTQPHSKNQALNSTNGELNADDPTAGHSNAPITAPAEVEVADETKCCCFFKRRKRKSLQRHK

Sequence of Serine/threonine-protein kinase pim-2 (Homo sapiens) (Q9P1W9 whole entry, looked up): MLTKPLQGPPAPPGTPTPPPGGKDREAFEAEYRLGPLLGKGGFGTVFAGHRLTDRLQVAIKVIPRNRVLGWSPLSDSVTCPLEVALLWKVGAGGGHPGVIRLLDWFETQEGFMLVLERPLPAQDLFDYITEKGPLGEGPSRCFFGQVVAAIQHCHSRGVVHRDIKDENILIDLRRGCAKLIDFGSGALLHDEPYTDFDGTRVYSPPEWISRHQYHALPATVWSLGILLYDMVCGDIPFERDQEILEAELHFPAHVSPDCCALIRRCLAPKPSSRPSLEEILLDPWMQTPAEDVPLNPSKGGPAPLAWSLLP
Sequence of Serine/threonine-protein kinase SIK2 (Homo sapiens) (Q9H0K1 whole entry, looked up): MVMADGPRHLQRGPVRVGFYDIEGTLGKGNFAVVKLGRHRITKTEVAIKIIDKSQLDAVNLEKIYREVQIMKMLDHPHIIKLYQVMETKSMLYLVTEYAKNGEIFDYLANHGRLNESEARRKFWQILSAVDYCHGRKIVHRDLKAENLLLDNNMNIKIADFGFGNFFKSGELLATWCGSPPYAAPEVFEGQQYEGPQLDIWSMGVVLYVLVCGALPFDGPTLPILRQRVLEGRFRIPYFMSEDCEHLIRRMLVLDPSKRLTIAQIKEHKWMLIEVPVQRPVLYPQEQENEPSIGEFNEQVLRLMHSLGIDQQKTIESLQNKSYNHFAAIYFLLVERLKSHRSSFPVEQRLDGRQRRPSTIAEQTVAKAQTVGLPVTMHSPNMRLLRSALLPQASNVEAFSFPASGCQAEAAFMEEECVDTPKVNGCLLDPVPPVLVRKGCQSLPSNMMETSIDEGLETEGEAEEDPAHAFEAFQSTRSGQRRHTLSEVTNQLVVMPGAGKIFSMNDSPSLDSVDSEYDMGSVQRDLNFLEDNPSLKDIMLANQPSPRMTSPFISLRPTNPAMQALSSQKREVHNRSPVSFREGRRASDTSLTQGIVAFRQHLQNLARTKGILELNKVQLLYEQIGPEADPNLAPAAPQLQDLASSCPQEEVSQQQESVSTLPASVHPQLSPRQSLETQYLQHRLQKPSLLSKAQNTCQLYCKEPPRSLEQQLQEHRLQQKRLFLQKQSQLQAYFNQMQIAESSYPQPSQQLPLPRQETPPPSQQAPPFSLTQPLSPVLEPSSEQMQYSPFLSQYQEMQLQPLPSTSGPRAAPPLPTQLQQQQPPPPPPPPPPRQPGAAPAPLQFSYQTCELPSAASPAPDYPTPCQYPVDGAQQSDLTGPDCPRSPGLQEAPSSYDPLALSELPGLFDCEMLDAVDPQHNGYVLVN
Sequence of Casein kinase I isoform alpha (Homo sapiens) (P48729 2-337 limits assumed): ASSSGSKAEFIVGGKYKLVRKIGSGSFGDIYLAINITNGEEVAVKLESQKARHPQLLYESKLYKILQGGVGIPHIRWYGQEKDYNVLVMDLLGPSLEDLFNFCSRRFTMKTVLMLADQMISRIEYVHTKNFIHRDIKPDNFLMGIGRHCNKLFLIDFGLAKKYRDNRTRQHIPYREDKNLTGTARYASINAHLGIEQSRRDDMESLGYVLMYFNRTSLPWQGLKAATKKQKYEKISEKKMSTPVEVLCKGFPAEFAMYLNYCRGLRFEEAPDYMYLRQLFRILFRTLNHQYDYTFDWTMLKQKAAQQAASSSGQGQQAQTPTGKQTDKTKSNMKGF
Sequence of Casein kinase I isoform gamma-1 (Homo sapiens) (Q9HCP0 whole entry, looked up, canonical isoform): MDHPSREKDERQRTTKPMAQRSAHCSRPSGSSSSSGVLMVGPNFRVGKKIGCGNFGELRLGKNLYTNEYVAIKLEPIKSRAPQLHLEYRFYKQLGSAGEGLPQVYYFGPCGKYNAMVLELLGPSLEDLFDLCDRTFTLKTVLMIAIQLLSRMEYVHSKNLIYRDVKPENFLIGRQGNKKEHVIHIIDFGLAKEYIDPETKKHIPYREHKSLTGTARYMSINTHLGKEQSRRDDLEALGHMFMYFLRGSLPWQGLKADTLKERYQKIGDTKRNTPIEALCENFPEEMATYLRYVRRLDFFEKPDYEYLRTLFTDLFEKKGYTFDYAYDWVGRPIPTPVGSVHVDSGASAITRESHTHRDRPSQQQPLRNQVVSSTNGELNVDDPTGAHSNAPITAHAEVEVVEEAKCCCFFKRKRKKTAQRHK
Sequence of Serine/threonine-protein kinase SIK1 (Homo sapiens) (P57059 whole entry): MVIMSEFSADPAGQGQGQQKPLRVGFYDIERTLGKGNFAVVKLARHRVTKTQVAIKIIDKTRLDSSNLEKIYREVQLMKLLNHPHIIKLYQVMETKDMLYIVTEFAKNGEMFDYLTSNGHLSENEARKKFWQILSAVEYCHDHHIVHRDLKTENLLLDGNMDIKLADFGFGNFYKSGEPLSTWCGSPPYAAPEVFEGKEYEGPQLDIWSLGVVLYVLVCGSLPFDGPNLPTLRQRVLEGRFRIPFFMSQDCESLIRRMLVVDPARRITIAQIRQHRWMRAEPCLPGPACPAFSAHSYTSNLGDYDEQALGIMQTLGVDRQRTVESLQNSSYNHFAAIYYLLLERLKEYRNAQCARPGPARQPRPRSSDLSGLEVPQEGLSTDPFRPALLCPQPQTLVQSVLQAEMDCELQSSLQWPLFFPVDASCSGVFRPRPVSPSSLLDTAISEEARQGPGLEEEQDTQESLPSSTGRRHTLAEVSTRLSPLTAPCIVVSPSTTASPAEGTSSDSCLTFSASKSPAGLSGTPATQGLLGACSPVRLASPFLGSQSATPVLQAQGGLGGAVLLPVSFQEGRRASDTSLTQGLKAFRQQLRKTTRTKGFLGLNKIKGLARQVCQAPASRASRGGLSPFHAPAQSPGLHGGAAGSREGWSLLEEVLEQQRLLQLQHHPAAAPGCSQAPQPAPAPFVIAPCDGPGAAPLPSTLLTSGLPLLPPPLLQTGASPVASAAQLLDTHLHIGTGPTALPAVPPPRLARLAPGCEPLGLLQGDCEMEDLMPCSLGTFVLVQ

Compound	inhibition [1] [%]	inhibition [2] [%]	inhibition [3] [%]	inhibition [4] [%]	inhibition [5] [%]	inhibition [6] [%]	inhibition [7] [%]	inhibition [8] [%]	inhibition [9] [%]	inhibition [10] [%]	inhibition [11] [%]	inhibition [12] [%]	inhibition [13] [%]	inhibition [14] [%]	inhibition [15] [%]	inhibition [16] [%]	inhibition [17] [%]	inhibition [18] [%]	inhibition [19] [%]	inhibition [20] [%]
COc1cccc(/C=N/Nc2ncnc3c2cnn3-c2cccc(OC)c2)c1	-0.53	0.38	0.16	0.99	1.08	5.07	8.61	5.87	6.63	3.28	1.31	3.46	3.86	2.47	1.38	3.37	6.05	2.82	3.51	3.16
CS(=O)(=O)CCNCc1ccc(-c2ccc3ncnc(Nc4ccc(OCc5ccccc5)c(Br)c4)c3c2)o1	-3.1	-0.66	-0.32	1.32	2.06	2.19	8.17	4.6	4.18	1.02	1.05	2.71	2.53	1.22	1	1.67	0.68	0.63	-0.07	-0.49
Cc1ccc(NC(=O)c2ccoc2)cc1-c1ccc(C(=O)NCC2CC2)cc1	0.6	0.71	-0.9	0.96	0.83	2.51	0.11	5.39	5.33	0.28	0.72	1.46	3.27	0.85	1.22	1.36	1.47	2.78	3.5	2.62
O=C(Nc1n[nH]c2cc(-c3cc(F)ccc3F)ccc12)C1CC1	-0.55	-2.08	-1.66	0.74	0.41	5.25	11.2	10.9	21.9	3.98	5.44	2.75	2.04	1.22	0.5	0.79	1.31	3.28	3.73	2.53
CCc1nccc2c1nc(-c1nonc1N)n2CC	1.27	-0.38	-2.26	-0.45	-1.56	0.62	4.31	-4.39	6.79	1.12	6.1	0.58	0.27	-0.65	-0.91	3.39	3.67	0.76	2.98	0.48
NC(=O)Cc1ccccc1Oc1nccc(-c2c(-c3ccc(F)cc3)ncn2C2CCNCC2)n1	0.59	-1.38	0.63	0.43	-0.72	3.93	4.7	3.81	-3.54	5.2	4.55	2.65	1.8	1.16	-0.31	9.09	12.9	4.95	10.3	3.59
CCc1cccc(CC)c1/C=C/c1cncc(C(=O)NC)c1	-0.07	-0.9	-2.15	0.86	-0.1	0.91	6.26	1.69	-1.33	0.14	1.52	1.47	0.1	1.86	-3.19	2.53	6.21	2.66	5.44	1.49
O=C1Nc2ccc(I)cc2C1=Cc1cc(Br)c(O)c(Br)c1	18.2	1.85	17.7	1.19	1.78	8.91	9.38	4.92	9.04	3.66	2.5	4.56	5.45	2.33	2.81	5.08	6.76	3.7	5.38	3.7
CCC(=O)Nc1ccc(C)c(-c2ccc(C(=O)NCC3CC3)cc2)c1	0.38	0.17	0.73	0.96	0.76	4.61	5.28	4.06	6.63	2.36	2.69	3.66	3.59	1.6	1.74	2.53	3.41	2.54	3	2.3
Clc1ccc(CNc2nccc(-c3cnn4ncccc34)n2)cc1	2.14	1.78	6.13	0.35	0.03	0.93	1.65	4.14	0.45	0.1	2.91	0.5	-0.65	0.23	-1.43	2.75	16.9	0.12	7.72	1.44
c1ccc(-c2n[nH]cc2-c2ccnc(-c3ccc(OCCN4CCOCC4)cc3)c2)nc1	5.56	5.26	3.99	-1.14	-0.78	0.04	-2.45	-6.26	-0.03	1.5	1.95	-1.9	-3.08	-1.89	-0.96	0.38	1.39	-1.07	-0.62	-2.46
